A selection: hits, their analogues and other compounds. The true share with any hit is near 18%.
TDP1 cell CPT: growth inhibition of DT40 Tdp1-/-;hTDP1 cells with camptothecin (screen for TDP1 inhibitors) | chicken DT40 Tdp1-/-;hTDP1 cells + 20 nM CPT, ATP luminescence, 48 h | Potency, µM (series often up to 46.2 µM), for the others: at the highest dose activity change, negative = growth inhibition, usual class: inhibitors | 420,000 tested, 12% active | AID 686979; further: nearly all actives have a fitted effect of over 55% in size
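Chicken DT40 Tdp1-/- cells complemented with human TDP1, 400 cells/well, exposed to compounds plus 20 nM camptothecin for at least 48 h at 37 C; viability read as ATP content by CellTiter-Glo luminescence.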
PLK1 PBD block: PLK1 (human) polo-box domain binding inhibition | P53350 | Plk1 PBD binding of FITC phosphopeptide, fluorescence polarization | Potency, µM, for inactives: max response, negative = inhibition, most hits filed as inhibitors | 360,000 tested, 2.8% active | AID 720504; further: series mostly up to about 57 µM; nearly all actives have a fitted effect of over 65% in size
TDP1 inh: blocks human tyrosyl-DNA phosphodiesterase 1 | 350,000 tested, 0.28% active | Q9NUW8 | Potency, µM (top dose mostly 130 µM), inactives show top-dose activity change, negative = inhibition, usual class: inhibitors | recombinant TDP1, AlphaScreen DNA substrate cleavage; further: nearly all actives have a fitted effect of over 40% in size
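Recombinant E. coli-expressed Tdp1 (1 nM) preincubated with compound 15 min at RT, then 5'-biotin/3'-phosphotyrosine-FITC DNA substrate (15 nM) added for 5 min. AlphaScreen beads (10 ug/ml) added, 10 min RT; tyrosine-FITC cleavage read as signal loss.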
DT40 TDP1 no CPT: qHTS for Inhibitors of human tyrosyl-DNA phosphodiesterase 1 (TDP1): qHTS in cells in absence of CPT | DT40 Tdp1-/- hTDP1 cells, no CPT, ATP luminescence, 48 h | Potency, µM (series often up to 46.2 µM), for inactives: at the top dose activity change, negative = growth inhibition, usual class: inhibitors | 420,000 tested, 15% active; further: nearly all actives have a fitted effect of over 55% in size
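Stably hTDP1-transfected Tdp1-null chicken DT40 cells were treated with library compounds minus camptothecin and grown for at least 48 hr at 37 °C, after which cellular ATP was quantified by luminescence.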
VDR inh: inhibitors of human vitamin D receptor | P11473 | VDR-SRC2-3 peptide fluorescence polarization, 2 h | Potency, µM, for inactives: max response, negative = inhibition, usual class: inhibitors | 400,000 tested, 0.93% active | AID 504847
Target sequence (P11473 whole entry, looked up): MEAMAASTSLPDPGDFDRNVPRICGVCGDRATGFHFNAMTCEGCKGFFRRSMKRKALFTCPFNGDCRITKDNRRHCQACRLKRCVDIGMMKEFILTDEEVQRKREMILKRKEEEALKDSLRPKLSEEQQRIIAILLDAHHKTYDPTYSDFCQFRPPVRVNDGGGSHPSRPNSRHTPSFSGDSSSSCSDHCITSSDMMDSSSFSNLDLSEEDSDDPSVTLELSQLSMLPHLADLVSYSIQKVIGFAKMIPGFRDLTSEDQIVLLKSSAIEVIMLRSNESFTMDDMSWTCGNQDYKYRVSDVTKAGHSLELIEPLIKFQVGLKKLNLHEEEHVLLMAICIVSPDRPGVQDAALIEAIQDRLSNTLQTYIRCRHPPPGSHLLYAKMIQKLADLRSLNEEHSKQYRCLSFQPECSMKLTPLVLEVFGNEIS
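Fluorescence polarization assay measuring small-molecule disruption of VDR binding to the coregulator peptide SRC2-3. Compounds were pin-transferred (23 nl) into the reagent mix and incubated 2 h at room temperature before reading.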
GCN5L2 inh: blocks human GCN5L2 histone acetyltransferase | Q92830 | GCN5L2 HAT assay, ThioGlo1 CoA-SH fluorescence | Potency, µM (titrated, usually from 58.9 µM), without a hit: top-dose activity change, negative = inhibition, most hits filed as inhibitors | 390,000 tested, 0.21% active
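Preincubate 20nM GCN5L2 with compound 15 min, RT → add 50uM ThioGlo1 + 75uM H3(1-25) + 70uM acetyl-CoA → read fluorescence 0 and 20 min. Primary qHTS; fluorescent artifacts likely.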
An asterisk follows results filed as active; ? = inconclusive; . = no result shown; ! = a repeat was not active; [ ] = another dose, or the depositor's remark. The call rests on the fitted dose curve; in most records, active means well fitted curve in the direction sought with a large enough effect; inconclusive means small, poorly fitted or top-dose-only effect, or another doubt; inactive means no such curve, though single readings can be large; an effect the other way counts as inactive or inconclusive. On the % scale 0 is the no-effect control and ±100 the full control effect; potency means the concentration at half of the fitted maximal effect.

SMILES	TDP1 cell CPT	PLK1 PBD block	TDP1 inh	DT40 TDP1 no CPT	VDR inh	GCN5L2 inh
Cc1c(C(=O)Nc2cccc(Cl)c2)sc2nc3n(c(=O)c12)N=C(c1cccc(Br)c1)CS3	-17%	.	1%	-14%	10%	0%
COc1ccc(-c2nc3ccccc3c(=O)n2CCOc2cc(C)ccc2C)cc1	-12%	1%	3%	?	-17%	-11%
CCCS(=O)(=O)NC(=O)C1(C)CCN(C(=O)c2snnc2C)C1 (stereo not given)	-1%	-7%	.	-1%	.	.
Cc1ccc2nc(/C(C#N)=C/c3ccc(O)c(O)c3)[nH]c2c1	18µM*	?	8%	18µM*	?	-3%
COC(=O)c1scc(-c2ccc(C)cc2)c1S(=O)(=O)N1CCN(c2ccc(C)cc2C)CC1	15µM*	.	10%	9.2µM*	5%	1%
CC(=O)Nc1ccc(S(=O)(=O)N2CCC(n3c(C)nc4cccnc43)CC2)cc1	?	.	6%	?	17%	21%
CC(C)NC(=S)N/N=C1\CCCCc2ccccc21	?	-22%	5%	21µM*	-15%	-2%
CC(C)(C)NC(=O)C[C@H]1C[C@H](C(=O)N2CCCCC2)[C@@]2(C)c3[nH]c4cc(-c5ccco5)ccc4c3CCN2C1=O	?	24µM*	7%[56.1 µM]	26µM*	?	-5%
COc1ccc(NC(=O)Cn2nnc(C(=O)NCc3ccc4c(c3)OCO4)c2N)c(OC)c1	?	21µM*	1%	?	-29%	-16%
O=C([C@@H]1C[C@@H](Sc2nc3ccccc3[nH]2)CN1Cc1c(F)cccc1F)N1CCOCC1	-13%	.	.	-17%	.	.
CC[C@]12c3[nH]c4cc(-c5ccco5)ccc4c3CCN1C(=O)[C@@H](CC(=O)NC/C=C(\C)CCC=C(C)C)C[C@@H]2C(=O)N1CCN(C(=O)c2ccco2)CC1	?	24µM*	4%[56.1 µM]	21µM*	-26%	-11%
CCOC(=O)c1cnc[nH]c1=O	-11%	-5%	.	14%	-1%	.
CCOc1ccc(NC(=O)C2Cc3ccccc3N2C(=O)c2ccccc2)cc1 (stereo not given)	23µM*	.	1%	21µM*	5%	23%
Cc1cccc(/C=N/NC(=O)Cn2nc(C)cc2C)n1	1%	-5%	5%	3%	-1%	0%
NC(=O)NO	4%	2%	-4%[56.1 µM]	-2%	?	-9%
CN1CCN(c2ncc3ncc(=O)n(C4CC4)c3n2)CC1	-10%	.	.	-10%	-17%	?
CCOC(=O)[C@H]1[C@H]2COc3ccc(Br)cc3[C@@H]2N2C(=O)CN(Cc3ccc(F)cc3)C(=O)[C@@]12C	?	7%	1%	21µM*	-10%	-5%
CCOC(=O)C1(Cc2ccccc2)CCN(Cc2ccc3c(c2)OCCO3)CC1	0%	-10%	3%	-17%	6%	-22%
O=C(Nc1ccccc1C(F)(F)F)N1CCN(c2ccccn2)CC1	-3%	-6%	5%	-27%	-11%	-9%
C=CCN(C(=O)CCC(=O)O)C1CC(=O)N(c2ccc(OCCC)cc2)C1=O (stereo not given)	23µM*	24µM*	4%	26µM*	-21%	-8%
O=C(NC(=S)N1CCN(C/C=C/c2ccccc2)CC1)c1ccc(Cl)nc1	23µM*	?	3%	15µM*	-19%	1%
CCN1CCN(c2nc3c(c(=O)[nH]c(=O)n3C)n2CCSc2nc3ccccc3s2)CC1	?	3%	1%	?	-4%	-6%
CCCn1c(N)c(C(=O)CN(C)CC(=O)Nc2c(Cl)cccc2Cl)c(=O)[nH]c1=O	16µM*	-9%	1%	23µM*	-14%	-3%
CCCn1c(C)cc(/C=C(\C#N)C(=O)OCC(=O)Nc2ccc(OC)c(Cl)c2)c1C	-27%	-4%	-3%	12µM*	-8%	-7%
CCCCNC(=O)c1cccnc1SCC(=O)Nc1ccccc1OC	-13%	5%	0%	-25%	-4%	-7%
SMILES	TDP1 cell CPT	PLK1 PBD block	TDP1 inh	DT40 TDP1 no CPT	VDR inh	GCN5L2 inh
CN(C)c1ccc(N=Cc2nc(-c3ccccc3)oc2OC(=O)c2ccccc2)cc1	18µM*	2%	0%	23µM*	-4%	2%
Cc1ccc(N2CCN(c3nc4ccc(C(=O)c5ccccc5)cc4n4cnnc34)CC2)c(C)c1	?	.	6%	18µM*	11%	-10%
C[C@@H]1CN([C@H](C)CO)C(=O)c2cccc(NC(=O)c3ccncc3)c2O[C@@H]1CN(C)Cc1ccc(C(=O)O)cc1	5%	-11%	4%	0%	-5%	1%
COc1ccccc1CNS(=O)(=O)c1ccc(Cl)s1	2%	-4%	2%[0.0935 µM]	-29%	-13%	-2%
CCC(=O)Nc1ccc(C(=O)NNC(=O)COc2cc(C)ccc2C)cc1	-5%	-4%	3%	-28%	-16%	-2%
CC(=O)c1ccc(N(C)C)cc1	-4%	-1%	7%	-8%	1%	-1%[0.501 µM]
COc1ccc(N=C2S/C(=C\c3cc(C)n(C)c3C)C(=O)N2C)cc1	?	-5%	12%	6.5µM*	9%	-12%
O=C(NC1CCCCC1)C(CCc1ccccc1)N1CCc2ccccc2C1 (stereo not given)	21µM*	-6%	.	21µM*	.	.
COc1ccccc1CN1CC[C@@]2(CCCN(C(=O)c3cccn3C)C2)C1	?	.	.	?	-4%	-2%
Cc1cc2nc(/C(C#N)=C/c3ccncc3)[nH]c2cc1C	18µM*	27µM*	0%	16µM*	22µM*	-9%
O=C1c2oc3ccccc3c(=O)c2C(c2ccc(O)cc2)N1c1nccs1 (stereo not given)	-7%	-3%	0%	-29%	-1%	-6%
CN(Cc1ccccc1)C(=O)c1ccc([N+](=O)[O-])o1	23µM*	-6%	0%	?	-8%	-5%
O=C(NCCc1ccccc1)C1CCCN(S(=O)(=O)c2cccc3nonc23)C1 (stereo not given)	-13%	-11%	-3%	?	4%	-4%
CC[C@H](C)C(=O)O[C@H]1CCC=C2C=C[C@H](C)[C@H](CC[C@@H]3C[C@@H](O)CC(=O)O3)[C@H]21	?	-16%	0%	15µM*!	-24%	-17%
CCc1ccc(CN(C)C(=O)c2cc(COc3cccc4cnccc34)on2)cc1	9.2µM*	-11%	0%	6.5µM*	-30%	-11%

Compound activity (PubChem)
